Measurements as given in PubChem BioAssay (NCI).
About 83,000 compounds went through this panel and 20% of them were active in at least one assay; those are over-represented in the sample as a whole.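 Interpretation: 100, growth as untreated; towards 0, rising growth inhibition; 0, no net growth; 0 to -100, cell death. Compounds scoring below 10 were considered active.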 The source made the active and inactive calls.

Columns and labels:
Test in all cases: NCI-60 one-dose screen, 48 h (100 = growth as untreated, 0 = no growth, -100 = all killed)
Conditions in all cases: 10 µM unless noted
[1] = tested on: SR leukemia
[2] = tested on: RPMI-8226 leukemia
[3] = tested on: OVCAR-8 ovarian
[4] = tested on: OVCAR-5 ovarian
[5] = tested on: OVCAR-4 ovarian
[6] = tested on: SK-OV-3 ovarian
[7] = tested on: IGROV1 ovarian
[8] = tested on: OVCAR-3 ovarian
[9] = tested on: HS 578T breast
[10] = tested on: NCI/ADR-RES ovarian
[11] = tested on: T-47D breast
[12] = tested on: BT-549 breast
[13] = tested on: MDA-MB-435 melanoma
[14] = tested on: SW-620 colon
[15] = tested on: MCF7 breast
[16] = tested on: HCC-2998 colon
[17] = tested on: KM12 colon
[18] = tested on: HCT-116 colon

Measured: growth

CC(=O)Oc1ccc(OC(C)=O)c2ccccc12
inactive: [1] 56.8% | [3] 48.8% | [4] 98.4% | [6] 102% | [7] 68.5% | [8] 59.7% | [9] 109% | [10] 64.5% | [12] 96.8% | [13] 95.8% | [14] 109% | [15] 57.3% | [16] 103% | [17] 100%
active: [2] 6.57% | [5] -96.4% | [11] -49.6%

CCN(CC)CCCN1C(=O)c2c(c(C)c3c(oc4ccc(OC)cc43)c2C)C1=O
inactive: [1] 102% | [2] 99.3% | [3] 93.3% | [4] 114% | [5] 117% | [6] 109% | [7] 94.6% | [8] 108% | [9] 99.2% | [10] 95.7% | [11] 105% | [12] 119% | [13] 109% | [14] 97.9% | [15] 98.3% | [18] 93.3% | [17] 104%

C#CC#CC#CC#CC#CC#CC#CC#CCC1OC[C@H](COC(=O)O[C@@H](C(=O)O[C@H]2C[C@@]3(O)[C@@H](OC(=O)c4ccccc4)[C@@H]4[C@]5(OC(C)=O)CO[C@@H]5C[C@H](O)[C@@]4(C)C(=O)[C@H](OC(C)=O)C(=C2C)C3(C)C)[C@@H](NC(=O)c2ccccc2)c2ccccc2)O1 (stereo partly drawn)
active: [8] 9.45% | [9] 8.95% | [13] -48%
inactive: [1] 24.6% | [2] 15.4% | [3] 31.4% | [4] 26% | [5] 57.5% | [6] 53.5% | [7] 33.2% | [10] 106% | [11] 41.3% | [12] 26.4% | [14] 27.7% | [15] 25% | [16] 10.4% | [17] 10.8%

C=C(CNCCc1ccc(O)cc1)[C@@H]1CC[C@]2(CO)CC[C@]3(C)[C@H](CC[C@@H]4[C@@]5(C)CCC(=O)C(C)(C)[C@@H]5CC[C@]43C)[C@@H]12
inactive: [4] 90% | [5] 58.1% | [6] 92.4% | [7] 30.9% | [8] 39.7% | [9] 51.9% | [10] 33% | [11] 42.2% | [12] 79.5%
active: [1] -24.9% | [2] -12.2% | [3] -70.3% | [13] 2.13% | [14] -49.8% | [15] -1.07% | [18] -86.1% | [17] 1.19%

Cc1ccc2c(=O)cc(C(=O)Nc3sc4c(c3C(=O)NCc3cccnc3)CCCC4)oc2c1C
inactive: [1] 89.8% | [2] 102% | [3] 98.4% | [4] 105% | [5] 105% | [6] 100% | [7] 100% | [8] 106% | [9] 91.7% | [10] 98.9% | [11] 94% | [12] 107% | [13] 101% | [14] 101% | [15] 96.8% | [18] 109% | [17] 97.1%

CC1CCN(C(=O)CCCl)c2ccccc21 (stereo not drawn)
inactive: [1] 113% | [2] 114% | [3] 96.6% | [4] 129% | [5] 103% | [6] 112% | [7] 96.9% | [8] 115% | [9] 87.5% | [10] 98% | [11] 121% | [12] 96.3% | [13] 123% | [14] 91.3% | [15] 97.5% | [18] 97.3% | [16] 86.1% | [17] 102%

COc1cc(C(=O)n2nc(N3CCOCC3)c3cc(-n4cccc4)ccc32)cc(OC)c1OC
inactive: [2] 42.6% | [3] 64% | [4] 98.3% | [5] 68.5% | [6] 72.5% | [7] 68% | [8] 87.3% | [9] 68.5% | [10] 68.5% | [11] 60.5% | [12] 56.2% | [13] 75.2% | [14] 67.5% | [15] 52.1% | [18] 48.6% | [16] 99.7% | [17] 81.8%
active: [1] 6.85%

Cc1ccc(/C=C/C(=O)c2ccc(-n3cc(CN4CCN(c5cc6c(cc5F)c(=O)c(C(=O)O)cn6C5CC5)CC4)nn3)cc2)cc1
inactive: [1] 63.2% | [2] 44.3% | [3] 62.5% | [4] 109% | [5] 94.8% | [6] 84.7% | [7] 69.9% | [8] 96% | [9] 80.5% | [10] 103% | [11] 86.7% | [12] 73.7% | [13] 77.4% | [14] 98.4% | [15] 59.2% | [17] 84.1%
active: [18] 8.04%
